In the library only some 13% were active in any assay of this set; here they are far more common.
USP30 block: human USP30 deubiquitinase inhibition | Q70CQ3 | inhibition, % at 25 µM | AID 1645860 | purified USP30, Ub-rhodamine cleavage fluorescence | actives 5.3% (n = 47,000)
Target sequence (Q70CQ3 whole entry, looked up): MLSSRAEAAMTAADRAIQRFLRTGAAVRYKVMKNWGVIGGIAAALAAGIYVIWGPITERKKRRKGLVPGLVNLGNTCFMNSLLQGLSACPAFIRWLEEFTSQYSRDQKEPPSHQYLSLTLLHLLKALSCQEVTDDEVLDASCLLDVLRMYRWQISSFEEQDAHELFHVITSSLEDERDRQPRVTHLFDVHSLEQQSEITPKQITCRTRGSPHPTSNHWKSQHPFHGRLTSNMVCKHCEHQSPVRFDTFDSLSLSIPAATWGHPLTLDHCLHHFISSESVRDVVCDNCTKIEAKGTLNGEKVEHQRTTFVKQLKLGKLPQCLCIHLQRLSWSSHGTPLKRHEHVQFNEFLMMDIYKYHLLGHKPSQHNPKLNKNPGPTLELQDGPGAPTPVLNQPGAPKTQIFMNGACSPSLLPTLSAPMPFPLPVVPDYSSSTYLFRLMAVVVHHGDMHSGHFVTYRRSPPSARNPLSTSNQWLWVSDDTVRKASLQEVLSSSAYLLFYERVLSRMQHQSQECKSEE
USP28 block: blocks human USP28 ubiquitin-rhodamine cleavage; inhibition, % at 25 µM; purified USP28, Ub-rhodamine cleavage fluorescence, 30 min; AID 1645857; Q96RU2; actives 3% (n = 47,000)
OTUD3 block: blocks human OTUD3 ubiquitin-rhodamine cleavage | inhibition, % at 25 µM | actives 0.7% (n = 47,000) | Q5T2D3 | AID 1645858 | purified OTUD3, Ub-rhodamine fluorescence, 2 h
USP8 block: blocks human USP8 ubiquitin-rhodamine cleavage. purified USP8, Ub-rhodamine cleavage fluorescence, 30 min. inhibition, % at 20 µM. actives 4.2% (n = 47,000)
USP17 inh: inhibitors of human USP17 deubiquitinase. inhibition, % at 50 µM. purified USP17, Ub-rhodamine cleavage fluorescence, 3 h. AID 1645855. A8MUK1. actives 6.5% (n = 47,000)
Large screens that a line does not name were inactive. Rule as the data show it: active = inhibition above about 30%; inactive = the rest.

CC(C)c1ccc(-n2c(=O)c3ccccc3c3ccccc3c2=O)cc1	USP30 block 35
CC(NC(=O)CSc1nnc(C2CC2)n1Cc1ccccc1)c1ccco1 (configuration not stated)	none
Cn1c2ccc(F)cc2c2ncn(Cc3cccnc3)c(=O)c21	USP30 block 31
O=c1c(-c2nc(C3CC3)no2)cccn1Cc1c(F)cccc1Cl	USP28 block 85.4
CCC1CCc2sc(C(=O)NC3CCCCCC3)cc2C1 (configuration not stated)	none
CNC(=O)C1CN(C(=O)Nc2ccc3c(c2)CCC3)CC12CCCC2 (configuration not stated)	none
Cc1nc2nnc3ccc(C(=O)NC(C)C)cc3c2n1CCN(C)C	none
COc1cccc(NC(=O)CN2CCC3(CC2)Nc2ccccc2C2=NCCN23)c1	none
COc1cc(C2C3=C(CCCC3=O)Nc3c(C(=O)Nc4ccccc4)cnn32)ccc1O (configuration not stated)	none
CCOc1ccc(C2=NCCNC3=C2C(c2ccccc2)N(c2ccccc2)C3=O)cc1 (configuration not stated)	USP30 block 54, USP8 block 30
COc1ccc(NC(=O)C2Oc3ccc(C)cc3NC2=O)cc1Cl (configuration not stated)	USP17 inh 75
CCOC(=O)c1c(NC(=O)C(C)Sc2nnc(CNC(=O)c3ccco3)n2C2CCCCC2)sc2c1CCCCC2 (configuration not stated)	none
O=C1Nc2ccccc2C(=O)N2CCCC12 (configuration not stated)	none
Cn1c(=O)c2c(nc(CN3CCc4ccccc4C3)n2CC(=O)c2ccccc2)n(C)c1=O	USP8 block 36
CC(=NC(c1ccccc1)c1ccccc1)c1ccccc1O	none
O=C(CC(c1cccc(F)c1)n1cccc1)Nc1ccc(F)c(Cl)c1 (configuration not stated)	USP30 block 36, USP17 inh 46
Cc1ccccc1CNC(=O)c1[nH]c(C)c(S(=O)(=O)N2CCCC2)c1C	none
CCCC1Cc2c(sc3nc(SCC)nc(N)c23)CO1 (configuration not stated)	USP17 inh 81
O=C(c1cccnc1)N1CCC2(CC1)CC1(CO2)Nc2ccccc2-n2cccc21 (configuration not stated)	USP8 block 92.9, USP17 inh 71.2
O=C(Nc1cccc(F)c1)C1CCCN(S(=O)(=O)N2CCCCCC2)C1 (configuration not stated)	USP17 inh 53.3
COc1ccc(-c2cc(C(=O)N3CCN(c4ccc(N5CCOCC5)nn4)CC3)[nH]n2)cc1	USP28 block 32, USP17 inh 38
COc1ccc2c(c1)[nH]c1c(=O)n(Cc3cccnc3)cnc12	none
O=C(CC1C(=O)Nc2nc(-c3ccccc3)nn21)Nc1ccc2c(c1)OCCO2 (configuration not stated)	none
Cc1ccc(S(=O)(=O)c2cnc3ccccc3c2N2CCCCCC2)cc1	none
O=C(Nc1nnc(-c2cccs2)o1)C(c1ccccc1)c1ccccc1	USP30 block 45
CC(C)(CNC(=O)c1ccc(F)cc1)SCc1ccc(F)cc1	none
CC(C)c1nc(CN2CCN(c3ccccc3)CC2)cc(=O)[nH]1	none
O=C(Cn1c(=O)c2sccc2n(CC(=O)NCCC2=CCCCC2)c1=O)NCc1ccccc1Cl	USP17 inh 47.6 (no result: USP30 block, USP28 block)
O=C(Nc1ccccc1N1CCOCC1)c1sccc1-c1ccccc1	none
O=C1[C@@H]2Cc3c([nH]c4ccccc34)C(c3ccc([N+](=O)[O-])cc3)N2C(=O)CN1CCN1CCOCC1 (some centres not stated)	none
Cc1cc(N2CCN(c3ncccn3)CC2)nc2ccc(NC(=O)c3ccncc3)cc12	USP17 inh 71
Cc1ccc(CN2CC[C@H](c3nnc(-c4ccncc4)o3)C2)cc1	none
Cc1cccc(NCc2cc(=O)n3cccc(C)c3n2)c1C	none
Cc1noc(C)c1CCn1ccc2ccn(Cc3cccnc3)c2c1=O	none
Cc1noc(-c2cc(=O)n(CC(=O)Nc3ccccc3C)c3ccccc23)n1	USP17 inh 44.7
Nc1c(-c2ccc(Cl)cc2)cnc2nc(Sc3ncc(C(F)(F)F)cc3Cl)nn12	USP30 block 33, OTUD3 block 30, USP8 block 35
CCOc1ccc(CC(=O)Nc2cc(N3CCCS3(=O)=O)ccc2C)cc1	USP30 block 43
Cc1ccc2cc(NC(=O)c3ccco3)ccc2n1	none
